# The sample as a whole holds a higher share of hits than the screen did.
# LASV entry inh: qHTS for Inhibitors of binding or entry into cells for Lassa Virus | Lassa virus pseudotype entry inhibition, cell reporter | Potency, µM (top dose mostly 37.9 µM), without a hit: at the highest dose activity change, negative = inhibition, actives largely listed as inhibitors | actives 1.2% (n = 300,000); calls by dose curve; tested in HEK293 cells; note: potency is the fitted concentration of half-maximal effect; % is set by controls: 0 for no effect and ±100 for the full control effect; nearly all actives have a fitted effect of over 50% in size
# CHX counter: Cycloheximide Counterscreen for Small Molecule Inhibitors of Shiga Toxin; cell reporter, cycloheximide protein synthesis inhibition counterscreen; max response, %; actives 12% (n = 300,000); AID 2314, 2010; in the data active = max response mostly above about 13%, no sharp cut-off; inactive = mostly below about 14%; note: read at 38.3 µM for the half of the compounds with a filed dose; 0% is about no effect
# Shiga toxin inh: A qHTS for Small Molecule Inhibitors of Shiga Toxin. Vero cells, Shiga toxin protein synthesis inhibition reporter. inhibition, % at 38.7 µM. actives 9.2% (n = 290,000); in the data active = inhibition mostly above about 28%, no sharp cut-off; inactive = mostly below about 43%; note: 0% is about no effect
# VACV Venus inh: qHTS for Stage-Specific Inhibitors of Vaccinia Orthopoxvirus: Venus Reporter Primary qHTS; Vaccinia virus Venus reporter expression, fluorescence; Potency, µM (series often up to 36.5 µM), for inactives: at the top dose activity change, negative = inhibition, hits mostly inhibitors; actives 0.46% (n = 330,000); AID 720580, 2013; calls by dose curve; tested in A549 cells; note: potency is the fitted concentration of half-maximal effect; % is set by controls: 0 for no effect and ±100 for the full control effect; nearly all actives have a fitted effect of over 30% in size
# Marburg entry inh: qHTS for inhibitors of binding or entry into cells for Marburg Virus; actives 1.8% (n = 300,000); Potency, µM (doses to about 37.8 µM), for inactives: at the highest dose activity change, negative = inhibition, hits mostly inhibitors; AID 540276, 2011; Marburg virus pseudotyped entry inhibition, cell reporter; calls by dose curve; tested in HEK293 cells; note: potency is the fitted concentration of half-maximal effect; % is set by controls: 0 for no effect and ±100 for the full control effect
# VACV mCherry inh: qHTS for Stage-Specific Inhibitors of Vaccinia Orthopoxvirus: mCherry Reporter Primary qHTS | Vaccinia virus mCherry reporter infection, fluorescence | Potency, µM (doses to about 36.5 µM), for the others: at the top dose activity change, negative = inhibition, usual class: inhibitors | actives 0.63% (n = 310,000); calls by dose curve; tested in A549 cells; note: potency is the fitted concentration of half-maximal effect; % is set by controls: 0 for no effect and ±100 for the full control effect; nearly all actives have a fitted effect of over 35% in size
# * hit, by the source's call; i = inactive; ? = inconclusive; . = no result given; + = active, no number; [ ] = dose if it differs, or a comment.
SMILES,LASV entry inh,CHX counter,Shiga toxin inh,VACV Venus inh,Marburg entry inh,VACV mCherry inh
O=C(Nc1ccc(Br)cc1F)c1cc(S(=O)(=O)NCc2ccc(F)cc2)ccc1F,15.6%[46.1 µM],.,.,-25.3%,.,-18.2%
C=CCc1ccc(OCC(O)CN2CCC(Cc3ccccc3)CC2)c(OC)c1 (stereo not given),12.6µM*,7.6,-7.5,?,?,.
CC(C)CCNc1ncnc2c1nnn2Cc1ccccc1,12.7%[46.1 µM],-2.0,-4.0,1.2%,?,i
CCOC(=O)c1sc(NC(C)=O)cc1C,.,1.2,34.6,-24.8%,.,i
CCC1(C2CCN(C(=O)c3ccc4ccccc4c3)CC2)NC(=O)N(CCc2scnc2C)C1=O (stereo not given),.,.,.,-3.5%,.,-10.3%
COCCN(CCOC)C(=O)C1CCCN(S(=O)(=O)c2ccc(NC(=O)OC)cc2)C1 (stereo not given),.,-2.7,18.7,.,.,.
Cc1cc(-c2ccc([N+](=O)[O-])cc2)nc2ccccc12,4.6%,46.4*,62.4*,-7.8%,-18.6%[46.1 µM],-13.8%
COc1cc(Cl)ccc1OCc1cc(C(=O)NCC(C)(C)N2CCOCC2)no1,.,42.6*,49.8*,.,.,.
C=CCNC(=O)CCc1nnc(C2(c3ccc(Cl)cc3)CCC2)o1,.,55.4*,85.0*,.,.,.
COc1cc(OC)c(-c2nc(-c3ccncc3)no2)cc1OC,.,9.1,-6.8,.,.,.
CSc1ccc(Cl)c(C(=O)NCCOc2ccccc2)c1,-4.2%,26.1*,34.3,-10.9%,7.3%,.
COc1ccc(-n2ncc(N(C)n3cccc3)c(Cl)c2=O)cc1,?,28.2*,87.0*,-1.9%,?,.
Cc1ccccc1NC(=O)/C(C#N)=C\c1ccsc1,7.1%,27.6*,55.5,-15.3%,?,-17.4%
O=C1CCC2=C(CC(O)=C(O)C2)O1,.,.,.,.,4.9%,.
COc1ccc(/C=C(/NC(=O)c2ccc(OC)c(OC)c2)C(=O)NCCc2c[nH]c3ccccc23)cc1,-14.2%,4.5,-9.9,-14.3%,17.1%,i
CN(Cc1ccccc1)C(=O)CSc1nc2ccccc2c(=O)n1Cc1ccco1,5.8µM*,37.8*,38.6,-1.9%,6.51µM*,?
COc1ccc(C(=O)Nc2cc(Cl)ccc2Cl)c(OC)n1,?,17.8*,21.4,-8.2%,12.7%,-20.9%[1.46 µM]
CCC1CN(C(=O)N2CCC(C(=O)NCc3cccc(F)c3)CC2)c2cc(C)ccc2O1 (stereo not given),?,.,.,-11.7%,.,0.2%
COc1cc(N)ccc1NC(=O)c1cccs1,5.0%,13.2*,6.0,-9.2%,?,i
Cc1c(C(=O)/C=C/N(C)C)nnn1-c1ccc(F)c(Cl)c1,-29.8%[46.1 µM],32.8*,75.9*,-9.3%,?,i
CN1CCC(OC2c3ccccc3CCc3ccccc32)CC1,.,.,.,-27.3%,.,i
CN=c1scc(-c2cccs2)n1/N=C/c1ccccc1O,1.26µM*,-13.5,-19.0,?,0.282µM*,?
Cc1ccc(Nc2ncnc3c2nnn3Cc2ccccc2)cc1,-18.1%,23.4*,49.5*,-21.4%,?,-26.5%
Cc1cccc(N2CCN(S(=O)(=O)c3cn(C)c(C)n3)CC2)c1C,-0.1%[46.1 µM],.,.,-7.4%,.,-6.6%
CCCOc1cccc(C(=O)Nc2ccc3c(c2)OCCO3)c1,.,24.0*,70.5*,.,.,.
SMILES,LASV entry inh,CHX counter,Shiga toxin inh,VACV Venus inh,Marburg entry inh,VACV mCherry inh
CCOc1ccccc1OCc1nn2c(COc3ccccc3)nnc2s1,-1.6%,0.5,-3.4,.,-23.4%,.
Oc1cc2c(cc1O)[C@H]1c3ccccc3CN[C@H]1CC2,.,.,.,-16.7%,15.8µM*,-4.6%
CCOC(=O)N/N=C/c1ccc(F)cc1F,8.7%,30.4*,57.2*,-3.7%,?,-19.2%
CCCCCCCCCCCCCCCC[n+]1cccc(C(=O)N(CC)CC)c1,11.2µM*,-0.9,-12.6,-18.2%,7.08µM*,-24.0%
CS(=O)(=O)c1ccc(Cl)c(C(=O)NC2CCSc3ccccc32)c1 (stereo not given),-15.4%[46.1 µM],21.6*,37.1,1.9%,15.8%[46.1 µM],-25.0%
CCc1ccc(N2CC(C(=O)N/N=C/c3cc([N+](=O)[O-])ccc3O)CC2=O)cc1 (stereo not given),7.08µM*,8.2,-7.8,-23.4%,-3.3%[46.1 µM],-20.0%
O=C(CNC(=O)C(c1ccccc1)c1ccccc1)OCc1ccccc1,22.3%,-2.4,-1.8,3.2%,9.6%,i
Oc1ccc(N=Cc2ccc(O)c(O)c2)cc1,?,10.6,28.9,-11.0%,?,-18.3%
COc1cccc(CNC(=O)CCc2c(C)nc3c(c(C)nn3-c3ccc(C)c(C)c3)c2C)c1,-8.3%[46.1 µM],.,.,-18.9%,?,-15.8%
Cc1ccc(C(=O)Nc2ccc(CN3CCCCC3)cc2)c(C)c1,-6.1%,2.5,6.0,-8.0%,-23.5%[46.1 µM],-14.2%
COc1cc(C(=O)NCC(=O)Nc2c(C)cccc2C)ccc1OCc1ccccc1,1.1%,.,.,-17.8%,?,-10.7%
Cc1ccc(C)c(N2CCN(c3ncccc3[N+](=O)[O-])CC2)c1,?,-3.4,-11.3,-24.6%,2.51µM*,-6.9%
Cc1cccc(N(CC(=O)NCCSCc2ccc(Cl)cc2)S(C)(=O)=O)c1C,12.6µM*,.,.,-25.5%,?,?
Cn1cnc2cc(NC(=O)c3cccs3)ccc21,-22.8%[46.1 µM],40.9*,69.3*,?,?,i
COc1ccc2nc(Nc3nc4cc5c(cc4s3)OCO5)sc2c1,12.8%,22.6*,64.4*,-13.0%,?,-22.4%
Cn1cc(Cl)c(C(=O)NC2CCCCCC2)n1,8.6%,13.6*,23.1*,2.7%,?,2.2%
COC(=O)c1ccc(NC(=O)c2cc(S(=O)(=O)N3CCOCC3)cn2C)cc1,10.9%[46.1 µM],.,.,-6.7%,.,-4.3%
O=C(/C=C/c1ccccc1)NC(=S)NNC(=O)c1cnccn1,7.94µM*,0.5,20.1,-16.0%[7.34 µM],?,-23.1%[7.34 µM]
COC(=O)c1c(NC(=O)CN2CCCc3ccccc32)sc(C)c1C,-7.7%,-2.2,21.6,19.1%,-13.3%,-13.7%
O=C1NC2(CCSC2)C(=O)N1CC(=O)N(Cc1ccccc1)C1CCS(=O)(=O)C1 (stereo not given),-3.4%,-1.5,22.2,-7.4%,4.1%,i
COc1cccc(OCc2nc3ccccc3n2C)c1,31.8%[46.1 µM],.,.,-0.4%,?,-9.8%
CN(Cc1ccccc1)C(=O)c1ccco1,9.9%[46.1 µM],11.2,25.1,-5.4%,5.8%[46.1 µM],i
COc1ccc(OC)c(C(=O)N(Cc2cc3cccc(C)c3nc2N2CCC(O)CC2)C2CC2)c1,.,.,.,-11.9%,.,-13.2%
CC1CC(C)CN(CC(=O)Nc2ccc3c(c2)OCCO3)C1 (stereo not given),?,47.7*,74.2*,.,?,.

# Screening results as filed in PubChem.
